Inconclusive results are not listed. A call without a number means that no potency is given here. Active and inactive are the calls of the source. Unless noted, calls come from the whole dose curve; as a rule, active = well fitted curve in the direction sought with a large enough effect; inconclusive = small, poorly fitted or top-dose-only effect, or another doubt; inactive = no such curve, though single readings can be large; an effect the other way counts as inactive or inconclusive.
Legend:
[1] = molecular target: Cytochrome P450 2C9 (Homo sapiens) (UniProt P11712); assay: qHTS Assay for Inhibitors and Substrates of Cytochrome P450 2C9 (AID 883); conditions: recombinant CYP2C9, luciferin-H luminescence, 60 min; series mostly up to 11.4 µM; note: potency is the fitted concentration of half-maximal effect; nearly all actives have a fitted effect of over 60% in size
In short: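 A luminogenic readout tracked human CYP2C9 (10nM) converting deoxyluciferin (100uM, at KM) in 25mM KPO4 during 60 min at 37C with regenerated NADPH. Values normalized to 57uM sulphaphenazole as complete inhibition.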

[2] = molecular target: Cytochrome P450 3A4 (Homo sapiens) (UniProt P08684); assay: qHTS Assay for Inhibitors and Substrates of Cytochrome P450 3A4 (AID 884); conditions: recombinant CYP3A4, Luciferin-PPXE luminescence; series mostly up to 57.1 µM; note: nearly all actives have a fitted effect of over 50% in size; note: potency is the fitted concentration of half-maximal effect
In short: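 Luminescent readout of luciferin produced by CYP3A4 (20 nM) dealkylation of Luciferin-PPXE, 25 uM (its KM). NADPH-driven reaction ran 60 min at RT after 10 min compound preincubation; data scaled to 57 uM ketoconazole as 100% inhibition.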

[3] = molecular target: Cytochrome P450 3A4 (Homo sapiens) (UniProt P08684); assay: qHTS Assay for Activators of Cytochrome P450 3A4 (AID 885); conditions: recombinant CYP3A4, Luciferin-PPXE luminescence, 60 min; series mostly up to 57.1 µM; note: nearly all actives have a fitted effect of over 65% in size
In short: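 Luminescent readout of luciferin formed from 25 uM Luciferin-PPXE (KM level) by 20 nM CYP3A4 in 200 mM KPO4, with 60 min NADPH-driven reaction at room temperature after 10 min compound exposure. Ketoconazole (57 uM) defined 100% inhibition.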

[4] = molecular target: Cytochrome P450 2C19 (Homo sapiens) (UniProt P33261); assay: qHTS Assay for Inhibitors and Substrates of Cytochrome P450 2C19 (AID 899); conditions: recombinant CYP2C19, luciferin-H EGE luminescence; series mostly up to 11.4 µM; note: potency is the fitted concentration of half-maximal effect; nearly all actives have a fitted effect of over 60% in size
In short: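 NADPH-dependent conversion of Luciferin-H EGE (10uM, at KM) by 5nM enzyme in 50mM KPO4, 60 min at 37C following 10 min compound preincubation. Stopped with luciferin detection buffer; luminescence read after 20 min.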

[5] = molecular target: Mitogen-activated protein kinase 10 (Mus musculus) (UniProt Q61831); assay: JNK3 AlphaScreen Assay (AID 530; active = well fitted curve in either direction with a large enough effect, not every such curve was filed as active;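 note: kinase came from lysate of stimulated human HepG2 cells; signal reports phosphorylation of biotinylated GST-cJun 1-79 at Ser73 with 10 µM ATP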); conditions: JNK3 lysate, c-Jun phosphorylation; series mostly up to 57.1 µM
In short: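 Biotinylated GST-cJun(1-79) served as substrate for JNK3 in HepG2 lysates stimulated with IL-1beta and TNF-alpha. ATP was 10 uM final, pH 7.6. Ser73 phosphorylation was quantified by AlphaScreen (680 nm excitation).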

Cytochrome P450 3A4 (Homo sapiens), sequence (P08684 whole entry, looked up): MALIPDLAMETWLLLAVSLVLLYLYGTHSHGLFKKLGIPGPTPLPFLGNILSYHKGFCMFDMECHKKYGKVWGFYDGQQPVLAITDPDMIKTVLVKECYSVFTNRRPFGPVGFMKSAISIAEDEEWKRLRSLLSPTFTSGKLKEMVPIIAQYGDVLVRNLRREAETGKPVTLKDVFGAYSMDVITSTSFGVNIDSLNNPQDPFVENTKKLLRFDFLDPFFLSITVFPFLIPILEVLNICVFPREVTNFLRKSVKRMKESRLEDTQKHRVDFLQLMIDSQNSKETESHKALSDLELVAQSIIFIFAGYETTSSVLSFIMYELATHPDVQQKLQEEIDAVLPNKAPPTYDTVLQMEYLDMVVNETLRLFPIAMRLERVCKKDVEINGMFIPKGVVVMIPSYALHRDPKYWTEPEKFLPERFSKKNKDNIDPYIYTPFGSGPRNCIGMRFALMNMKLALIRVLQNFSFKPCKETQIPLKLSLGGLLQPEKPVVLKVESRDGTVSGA
Cytochrome P450 2C9 (Homo sapiens), sequence (P11712 whole entry, looked up): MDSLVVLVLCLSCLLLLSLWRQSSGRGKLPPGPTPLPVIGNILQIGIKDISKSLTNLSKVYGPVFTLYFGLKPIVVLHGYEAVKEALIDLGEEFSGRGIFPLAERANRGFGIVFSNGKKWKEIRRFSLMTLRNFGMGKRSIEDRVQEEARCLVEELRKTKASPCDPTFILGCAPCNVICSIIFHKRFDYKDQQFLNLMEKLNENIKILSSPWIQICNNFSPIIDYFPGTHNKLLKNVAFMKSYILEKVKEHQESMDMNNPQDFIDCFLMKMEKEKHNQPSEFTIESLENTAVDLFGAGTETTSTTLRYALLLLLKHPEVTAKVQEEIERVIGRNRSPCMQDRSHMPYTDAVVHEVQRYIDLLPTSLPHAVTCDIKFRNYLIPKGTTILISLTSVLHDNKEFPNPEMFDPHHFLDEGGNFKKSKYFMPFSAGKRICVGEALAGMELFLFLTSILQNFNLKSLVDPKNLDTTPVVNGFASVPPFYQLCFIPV
Cytochrome P450 2C19 (Homo sapiens), sequence (P33261 whole entry, looked up): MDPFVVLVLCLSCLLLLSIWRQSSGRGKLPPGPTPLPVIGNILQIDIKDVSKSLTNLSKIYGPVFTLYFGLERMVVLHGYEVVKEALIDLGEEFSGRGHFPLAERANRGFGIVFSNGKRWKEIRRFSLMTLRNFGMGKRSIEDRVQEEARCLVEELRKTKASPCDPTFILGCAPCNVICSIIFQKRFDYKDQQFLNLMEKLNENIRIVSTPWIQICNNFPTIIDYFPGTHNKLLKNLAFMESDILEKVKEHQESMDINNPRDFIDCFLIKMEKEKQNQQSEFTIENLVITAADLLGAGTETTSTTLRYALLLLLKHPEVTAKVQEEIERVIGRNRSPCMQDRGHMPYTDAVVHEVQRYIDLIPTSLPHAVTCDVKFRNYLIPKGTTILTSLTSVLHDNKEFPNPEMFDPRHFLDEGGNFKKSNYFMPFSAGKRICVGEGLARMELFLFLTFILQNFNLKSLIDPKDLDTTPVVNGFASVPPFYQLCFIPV

Structure (SMILES) | Potency [1] | Potency [2] | Potency [3] | Potency [4] | outcome [5]
COC(=O)[C@@]1(Cc2ccccc2)[C@H]2c3cc(C(=O)N(C)C)n(Cc4c(CO)[nH]cc(C)c4=O)c3C[C@H]2CN1C(=O)c1ccccc1 | 631 nM (active) | 1580 nM (active) | inactive | 3160 nM (active) | 
CCCCCCN(C(=O)CCCCCN1C(=O)NC(c2ccc([N+](=O)[O-])cc2)C(C(=O)OCc2ccccc2)=C1C)C(C(=O)NCCCC)c1ccc(OCC(=O)OC)c(C(=O)OC)c1 (centres undefined) |  | 2000 nM (active) | inactive |  | inactive
COC(=O)[C@H](Cc1ccccc1)NC(=O)[C@@]1(C)C[C@@H]1[C@@H](NC(=O)OCc1ccccc1)c1ccccc1 |  | 2000 nM (active) | inactive |  | inactive
C[C@]1(C(=O)NCC2CC2)C=C[C@@H](Cc2ccccc2)N1C(=O)c1ccccc1 |  | 2000 nM (active) | inactive |  | inactive
COC(=O)[C@H](Cc1ccccc1)NC(=O)[C@H]1C[C@@H]1[C@H](NC(=O)OCc1ccccc1)c1ccccc1 |  | 7940 nM (active) | inactive |  | inactive
COC(=O)N1CC=CC1(C)C(=O)O (centres undefined) |  | inactive |  |  | inactive
CCC[C@@H]1C[C@@]1(CCC)[C@@H](NC(=O)c1ccccc1)c1ccc(C(=O)OC)cc1 |  | 6310 nM (active) | inactive |  | inactive
COC(=O)C1(C)C=CCN1C(=O)c1ccccc1 (centres undefined) |  | inactive |  |  | inactive
COC(=O)c1ccc(C(/C=C/[C@@H](C)C(=O)NCc2ccccc2)NC(=O)OCc2ccccc2)cc1 (some centres undefined) |  | 5010 nM (active) | inactive |  | inactive
CC1(C)OCC(CSC2=C(SCC3COC(C)(C)O3)C(=O)c3ncccc3C2=O)O1 (centres undefined) |  | 15800 nM (active) | inactive |  | inactive

From PubChem BioAssay (NCATS)
